High-throughput results deposited in PubChem BioAssay by The Scripps Research Institute Molecular Screening Center.
DAGLB inhibitor: blocks human DAGLB lipase activity | 0.059% of 340,000 active | HEK293T DAGLB membrane lysate, EnzChek fluorogenic substrate | inhibition, % at 5.17 µM; in the data active = inhibition above about 34%;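 also: 0% = enzyme with vehicle and 100% = wells lacking enzyme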
PAFAH1B3 inh: blocks human PAF acetylhydrolase 1B catalytic subunit 3; inhibition, % at 3.39 µM; Q15102; 0.28% of 340,000 active; recombinant PAFAH1B3, FP-rhodamine probe, fluorescence polarization;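 active = inhibition above the screen-wide average of all tested compounds plus 3 SD, cut at about 25% in these data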;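 also: 0% = enzyme with DMSO only and 100% = wells lacking PAFAH1B3 protein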
Target sequence (Q15102 whole entry, looked up): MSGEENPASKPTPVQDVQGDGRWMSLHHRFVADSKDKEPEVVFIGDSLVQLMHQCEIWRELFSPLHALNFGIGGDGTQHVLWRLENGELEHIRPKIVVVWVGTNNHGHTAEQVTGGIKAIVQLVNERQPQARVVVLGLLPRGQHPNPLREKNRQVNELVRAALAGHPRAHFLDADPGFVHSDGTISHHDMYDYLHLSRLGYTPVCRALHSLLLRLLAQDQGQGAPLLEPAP
PAFAH2 inh: inhibitors of human PAFAH2. AID 492956. recombinant PAFAH2, FP-rhodamine activity probe, fluorescence polarization. 0.99% of 340,000 active. inhibition, % at 3.39 µM;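 active = inhibition above the mean over all tested compounds plus 3 SD, cut at about 30% in these data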;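 also: inhibitors block probe labeling of enzyme so polarization drops; 0% = enzyme with DMSO and 100% = wells lacking PAFAH2 protein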
pPAFAH FP inh: pPAFAH (human) enzyme inhibition. Q13093. recombinant pPAFAH, FP-rhodamine probe fluorescence polarization. inhibition, % at 3.39 µM. 1.5% of 330,000 active. AID 463082;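 active = inhibition above the mean inhibition across the screen plus 3 SD, cut at about 25% in these data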;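 also: inhibitors block binding of the rhodamine activity-based probe so polarization drops; 0% = enzyme with DMSO and 100% = wells lacking pPAFAH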
PAFAH1B2 FP inh: inhibitors of human PAFAH1B2. 1.2% of 340,000 active. inhibition, % at 3.39 µM. AID 492953. recombinant PAFAH1B2, FP-rhodamine activity probe, fluorescence polarization. P68402;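 active = inhibition above the mean of all tested compounds plus 3 SD, cut at about 24% in these data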;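 also: 0% = enzyme with DMSO and 100% = wells lacking PAFAH1B2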
Target sequence (P68402 whole entry, looked up): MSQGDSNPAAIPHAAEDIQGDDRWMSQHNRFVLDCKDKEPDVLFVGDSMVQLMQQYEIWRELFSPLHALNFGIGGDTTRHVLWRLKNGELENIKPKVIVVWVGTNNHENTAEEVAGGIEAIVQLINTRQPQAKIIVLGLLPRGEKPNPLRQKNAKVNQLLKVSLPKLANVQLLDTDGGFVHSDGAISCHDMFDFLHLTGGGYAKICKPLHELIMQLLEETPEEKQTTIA
HTRA1 inhibitor: HTRA1 (human) protease inhibition. Q92743. recombinant HTRA1, FP-rhodamine activity-based probe, fluorescence polarization. inhibition, % at 5.96 µM. 0.5% of 340,000 active; in the data active = inhibition above about 36%;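 also: 0% = enzyme with DMSO and 100% = wells lacking enzyme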
HTRA1 inh conf: confirmation of human HTRA1 inhibitors; shares compounds with HTRA1 inhibitor; recombinant HTRA1, FP-rhodamine activity-based probe, fluorescence polarization; inhibition, % at 5.96 µM; 66% of 1,600 active; AID 540248;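 active = mean inhibition over three repeats above a set limit taken from the earlier primary screen, cut at about 37% in these data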;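 also: 0% = HTRA1 with DMSO and 100% = wells lacking HTRA1; inhibitors block probe binding so polarization drops and inhibition rises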
* hit, by the source's call; . = no result shown. This is a sample that favours compounds with a hit; in the whole collection about 2.8% have one here.

SMILES | DAGLB inhibitor | PAFAH1B3 inh | PAFAH2 inh | pPAFAH FP inh | PAFAH1B2 FP inh | HTRA1 inhibitor | HTRA1 inh conf
COC(=O)c1ccccc1NC(=O)COC(=O)c1ccccc1N=Nc1ccc(N(C)C)cc1 | 17 | 4 | 9 | 3 | 2 | 2 | .
COCCN(CCOC)S(=O)(=O)c1ccc(NC(=O)c2cnccn2)cc1 | -1 | 9 | -8 | -2 | 6 | 4 | .
O=C1c2ccccc2-c2onc3ccc(Oc4ccccc4)c1c23 | 12 | 25 | 10 | -12 | -1 | 39* | 22
O=C(CN1CCOCC1)NN=C1CCCCCCCCCCC1 | -1 | 0 | -23 | 2 | -5 | 2 | .
CCOC(=O)C1=NN(C(=O)c2ccc(C)cc2)C(O)(c2ccc(Cl)cc2)C1 (stereo not given) | 6 | 22 | -12 | 4 | 6 | 60* | 72*
CC1(OC(=O)C2CCCC2)C(=O)C=C2C=C(c3ccsc3)N(Cc3ccccc3)C=C2C1=O (stereo not given) | 5 | 8 | 6 | 6 | -3 | 38* | 31
Cc1cc2cc(CNC(=O)Nc3cccc(Cl)c3)ccc2n1C | 15 | 2 | 10 | 14 | 2 | 39* | 6
Cc1nc([N+](=O)[O-])cn1CC(=O)c1ccc(F)cc1 | 0 | 1 | 0 | 3 | 6 | -5 | .
CCc1ccccc1N(CC(=O)N1CCc2ccccc2C1)S(C)(=O)=O | 1 | 7 | -1 | -8 | 1 | 8 | .
O=C(Cc1ccc(Cl)c(Cl)c1)Nc1ccc(S(=O)(=O)Nc2ncccn2)cc1 | 5 | -1 | -1 | 7 | 5 | 5 | .
CCCc1ccc(O)c(N=Cc2cc(Br)cc(OCC)c2O)c1 | 9 | 8 | 8 | 23 | 3 | 41* | 55*
CCCCCCCCC/C(=N\O)c1ccccn1 | -1 | 5 | 0 | 23 | 3 | 66* | 66*
Cc1[nH]c(N=Nc2ccccc2)nc1N=Nc1ccccc1 | 20 | 4 | -2 | 25* | 4 | 74* | 75*
Oc1ccccc1NCC(O)Cn1ccc2ccccc21 (stereo not given) | 7 | 6 | -4 | 10 | 8 | 54* | 21
Cc1cccc(-c2ocnc2C(=O)N2CCN(C(=O)c3cccs3)CC2)c1 | 2 | 7 | -1 | 2 | 1 | -4 | .
NC(=Nc1nc(-c2ccccn2)cc2ccccc12)c1ccccn1 | -1 | 1 | 6 | . | 2 | 69* | 78*
COc1ccc2c(c1)NC(C)(C)C=C2C | 4 | 7 | 20 | 13 | 4 | 46* | 5
Cc1ccc2c(c1)CO[C@@]21O[C@H](CCO)C[C@H](O)[C@H]1O | -2 | . | . | . | . | -2 | .
Cc1ccc(S(=O)(=O)N(C)CC(=O)O/N=C(\N)c2cccc([N+](=O)[O-])c2)cc1 | -1 | 4 | -7 | 6 | 4 | -6 | .
CCOc1cccc(CNCCO)c1OCc1ccc(Cl)cc1Cl | -2 | 1 | 0 | -1 | 6 | -3 | .
N/C(=N/OC(=O)c1ccccc1Cl)c1ncc([N+](=O)[O-])s1 | 2 | 11 | 18 | 13 | 26* | 57* | 34
O=C(Nc1ccc(F)cc1F)c1ccc(-n2cccn2)c([N+](=O)[O-])c1 | -1 | 1 | 4 | 6 | 1 | -3 | .
CCCC(=O)C1=C(c2ccccc2)C(C#N)(C#N)C(C#N)=C1N | 3 | -7 | 14 | 15 | 16 | 38* | 55*
Cc1ccc(S(=O)(=O)N(C)C)cc1NC(=O)C1CCN(C(=O)Nc2ccccc2)CC1 | -6 | -1 | 3 | . | 1 | -1 | .
CCCCCCCCCCOC(=O)Cn1c(COc2cccc(C)c2)[n+](C)c2ccccc21 | 5 | -2 | -6 | 12 | 0 | 38* | 33
SMILES | DAGLB inhibitor | PAFAH1B3 inh | PAFAH2 inh | pPAFAH FP inh | PAFAH1B2 FP inh | HTRA1 inhibitor | HTRA1 inh conf
CCOC(=O)c1c(C)[nH]c(O)c1C=Nc1ccc(Cl)cc1 | -3 | -2 | -5 | 9 | 4 | 24 | .
CCC1=NN(C(=O)c2ccccc2O)C(O)(c2ccccc2)C1 (stereo not given) | 0 | 17 | 15 | 8 | 6 | 54* | 65*
O=C(O)C1OC(Oc2cc3oc(-c4ccccc4)cc(=O)c3c(O)c2O)C(O)C(O)C1O (stereo not given) | 4 | 17 | 10 | 16 | 5 | 45* | 43*
O=[N+]([O-])c1ccc(CSCc2ccc([N+](=O)[O-])cc2)cc1 | -2 | 11 | 7 | . | 6 | 6 | .
Cc1ccc(NC(=O)c2cc3ccccc3o2)nc1 | -4 | -7 | 1 | 2 | -3 | -7 | .
N/C(=N\OC(=O)CCCc1ccccc1)c1ccccc1 | -19 | 10 | -1 | 3 | 11 | -4 | .
CCCCCC[N+](C)(C)CCSSCC[N+](C)(C)CCCCCC | -2 | 11 | 14 | 2 | 2 | 0 | .
CN(C)c1ccc(C=c2c3ccccc3n3c2c2c([n+]3C)CCCC2)cc1 | 22 | 8 | -2 | . | 1 | 53* | 55*
COc1cc(-c2nc3sc(C)c(C)c3c(=O)o2)cc(OC)c1OC | -1 | 5 | -2 | 6 | -2 | 0 | .
N#C/C(=N/Nc1ccc([N+](=O)[O-])cc1)C(=N)N1CCCCC1 | 23 | -1 | 14 | . | 9 | -9 | .
CC(C)(C)OC(=O)C[C@@H]1C/C=C\C[C@H](CC(=O)N[C@H](CO)Cc2ccccc2)C(=O)N2CCC[C@H]2COC1=O | 0 | 7 | 4 | -5 | 0 | 4 | .
CC(=O)c1ccc(NC(=O)C(C)OC(=O)c2ccc(Br)o2)cc1 (stereo not given) | 1 | 1 | -8 | -1 | 1 | -10 | .
O=C(N/N=C/c1c(O)ccc2ccccc12)c1cccc(C(F)(F)F)c1 | -4 | 13 | 10 | 30* | 12 | 57* | 58*
Cc1ccc(-c2nc3s/c(=C\c4ccco4)c(=O)n3n2)cc1 | 0 | 12 | 4 | 1 | 2 | 13 | .
COCC(=O)Nc1ccc(Nc2ccccc2)cc1 | 4 | 7 | -5 | 12 | 10 | 47* | 40*
CCC(=O)N1CCc2cc(S(=O)(=O)NC(Cc3ccccc3)C(=O)NC3CCCCC3)ccc21 (stereo not given) | 5 | 0 | -5 | . | 2 | 7 | .
CC(=NNc1nc2ccccc2s1)c1ccncn1 | 1 | 9 | -1 | . | 1 | 48* | 34
CCN(CC(=O)Nc1ccc(NC(C)=O)cc1)C(=O)c1c(C)nn(Cc2ccc(C)cc2)c1Cl | -1 | 3 | -2 | . | 2 | 8 | .
CCCCn1c(N)c(N(CCOC)C(=O)c2ccc(S(=O)(=O)N3CCCCC3)cc2)c(=O)[nH]c1=O | -1 | 6 | 2 | 0 | 6 | 3 | .
CCOc1c(Cl)cc(CNc2ccc(N3CCCC3)cc2)cc1OC | 11 | 16 | 4 | . | 5 | 50* | 16
CC(C)Nc1ccc(Nc2ccnc3cc4ccccc4cc23)cc1 | 14 | 10 | 6 | 8 | 2 | 39* | 46*
